# Laboratory results taken from PubChem BioAssay (NCATS).
# Inconclusive results are not listed. Activity calls are given as the source filed them. Calls come from the whole dose curve; as a rule, active = well fitted inhibition curve with a large enough effect; inconclusive = small, poorly fitted or top-dose-only effect; inactive = flat fitted curve, though single readings scatter.
# Molecular target: Calcium and integrin-binding protein 1 (Homo sapiens) (UniProt Q99828)
# Assay: Primary qHTS for Identification of Calcium Integrin Binding Protein 1 (CIB1) Competitor (AID 1508620);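 note: GST tagged CIB1 binding a fluorescein labelled alphaIIb integrin peptide tracer; top concentration of the series differs between compounds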
# Conditions: CIB1-GST / FITC-alphaIIb peptide fluorescence polarization; series mostly up to 114 µM; activity change, negative = inhibition: at the top concentration
# In short: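 CIB1-GST (1 uM final) and compound incubated 15 min at room temperature before adding FITC-alphaIIb peptide tracer (100 nM final). Competition for binding read by fluorescence polarization (ex 480, em 540) after another 15 min at room temperature.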
# % is set by controls: 0 for no effect and ±100 for the full control effect.
# Chain of Calcium and integrin-binding protein 1 (Homo sapiens) (Q99828 whole entry, looked up): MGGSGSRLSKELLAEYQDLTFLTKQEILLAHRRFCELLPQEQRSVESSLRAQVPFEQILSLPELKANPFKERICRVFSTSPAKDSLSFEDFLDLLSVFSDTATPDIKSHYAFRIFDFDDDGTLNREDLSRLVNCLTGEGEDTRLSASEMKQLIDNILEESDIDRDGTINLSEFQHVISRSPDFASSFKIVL
row,SMILES,"activity change, negative = inhibition"
1,Oc1ccc(CNCc2ccccc2F)c2cccnc12,-1.64% (inactive)
2,CCOC(=O)C1CCN(C(=O)C(C)(C)NC(=O)Nc2cccc(C(=O)OC)c2)CC1,-16.4% (inactive)
3,Cc1cc(C)nc(NC(=S)N2CC3CN(c4ccc(Cl)cc4C(F)(F)F)CC3C2)c1 (stereo unspecified),1.57% (inactive)
4,Cc1c(P(=S)(c2ccccc2)c2ccccc2)c2ccccc2n1CCCc1ccccc1,1.89% (inactive)
5,O=C(Nc1ccc2ccccc2c1)Nc1nnc(-c2ccc(F)cc2)s1,-2.18% (inactive)
6,COc1cccc(C2c3c(ncn(-c4ccccc4C)c3=N)Oc3ccc4ccccc4c32)c1 (stereo unspecified),5.84% (inactive)
7,O=C(O)c1ccc(S(=O)(=O)N[C@H](Cc2ccc([N+](=O)[O-])cc2)C(=O)O)cc1,0.618% (inactive)
8,Cc1ccccc1-c1nc(NCc2ccc(-c3cccnc3)cc2)c2ccccc2n1,0.443% (inactive)
9,CCOC(=O)C1CCN(C(=O)CNC(=O)Nc2ccccc2Cl)CC1,3.94% (inactive)
10,CC(=O)N1CCN(c2ccc(NCc3ccc4c(c3)OCO4)cc2)CC1,-10.5% (inactive)
11,CC(C)(C)c1ccc(C(=O)NCC(=O)OC(C(=O)Nc2cc(C(F)(F)F)ccc2Cl)c2ccccc2)cc1 (stereo unspecified),-3.75% (inactive)
12,O=C1COc2cc([S+](=O)([O-])Nc3ccc(Cl)c(Cl)c3)c(Cl)cc2N1,-13.8% (inactive)
13,CN(C)c1cccc(-c2ncc(F)c(N3CCC(C(N)=O)CC3)n2)c1,3.13% (inactive)
14,CCc1ccc(-c2nn3c(C)nnc3s2)cc1NC(=O)c1ccc(-c2cccc(Cl)c2)o1,1.45% (inactive)
15,c1coc(CNc2nc(-c3cccs3)nc3ccccc23)c1,0.931% (inactive)
16,COc1ccccc1C(=O)OCC#CCSc1nnc(-c2cccc3ccccc23)o1,5.37% (inactive)
